Assay in all cases: log2 fold change, soluble protein after heating vs DMSO (PISA); higher = thermal stabilisation; K562 lysate, 10 uM; active = over 0.2 and 3.5 SD of the protein, either way, in both replicates (recomputed)
Compound in experiment [1]: NCC(=O)Nc1ccc(-n2nc(C(F)(F)F)cc2-c2ccc3c(ccc4ccccc43)c2)cc1
Put shortly: (§1)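 Pellets of K562 cells were dounce-homogenised in PBS pH 7.4 with 1 mM MgCl2, and the crude extract was held at 1 mg/mL protein for a 30 min treatment with 10 μM compound. Aliquots were heated for 3 min over 48°C-58°C and pooled before NP-40 was added to 0.5% at 4°C. The supernatant from 21,000xg for 90 min was quantified by TMTpro 16plex LC-MS/MS with channel sums equalised. Values are reported from duplicates as log-two fold change in thermal stability relative to solvent controls.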

Compound in experiment [2]: O=C(CCCCCCC(=O)Nc1ccccc1)NO [vorinostat]
The essentials: as §1

Compound in experiment [3]: O=C(O)c1ccc2c(c1)nc(Nc1cccc(Cl)c1)c1ccncc12 [silmitasertib]
The essentials:
as §1

Compound in experiment [4]: O=C1NC(=O)C(c2cnc3ccccn23)=C1c1cn2c3c(cc(F)cc13)CN(C(=O)N1CCCCC1)CC2
The essentials: as §1

Compound in experiment [5]: c1cn2cc(-c3ccc4cn[nH]c4c3)nc(Nc3ccc(N4CCOCC4)cc3)c2n1 [entospletinib]
Put shortly:
as §1

About 8,800 targets were measured; listed, in parts, are those with a hit and a random draw of the rest. About 0.5% of all pairs of compound and target were hits. Unmarked numbers belong to inactive results.

Data on 24 targets can be found in the supplement of paper PMC10849652.

Chain of UniProt P27816 (P27816 whole entry, looked up): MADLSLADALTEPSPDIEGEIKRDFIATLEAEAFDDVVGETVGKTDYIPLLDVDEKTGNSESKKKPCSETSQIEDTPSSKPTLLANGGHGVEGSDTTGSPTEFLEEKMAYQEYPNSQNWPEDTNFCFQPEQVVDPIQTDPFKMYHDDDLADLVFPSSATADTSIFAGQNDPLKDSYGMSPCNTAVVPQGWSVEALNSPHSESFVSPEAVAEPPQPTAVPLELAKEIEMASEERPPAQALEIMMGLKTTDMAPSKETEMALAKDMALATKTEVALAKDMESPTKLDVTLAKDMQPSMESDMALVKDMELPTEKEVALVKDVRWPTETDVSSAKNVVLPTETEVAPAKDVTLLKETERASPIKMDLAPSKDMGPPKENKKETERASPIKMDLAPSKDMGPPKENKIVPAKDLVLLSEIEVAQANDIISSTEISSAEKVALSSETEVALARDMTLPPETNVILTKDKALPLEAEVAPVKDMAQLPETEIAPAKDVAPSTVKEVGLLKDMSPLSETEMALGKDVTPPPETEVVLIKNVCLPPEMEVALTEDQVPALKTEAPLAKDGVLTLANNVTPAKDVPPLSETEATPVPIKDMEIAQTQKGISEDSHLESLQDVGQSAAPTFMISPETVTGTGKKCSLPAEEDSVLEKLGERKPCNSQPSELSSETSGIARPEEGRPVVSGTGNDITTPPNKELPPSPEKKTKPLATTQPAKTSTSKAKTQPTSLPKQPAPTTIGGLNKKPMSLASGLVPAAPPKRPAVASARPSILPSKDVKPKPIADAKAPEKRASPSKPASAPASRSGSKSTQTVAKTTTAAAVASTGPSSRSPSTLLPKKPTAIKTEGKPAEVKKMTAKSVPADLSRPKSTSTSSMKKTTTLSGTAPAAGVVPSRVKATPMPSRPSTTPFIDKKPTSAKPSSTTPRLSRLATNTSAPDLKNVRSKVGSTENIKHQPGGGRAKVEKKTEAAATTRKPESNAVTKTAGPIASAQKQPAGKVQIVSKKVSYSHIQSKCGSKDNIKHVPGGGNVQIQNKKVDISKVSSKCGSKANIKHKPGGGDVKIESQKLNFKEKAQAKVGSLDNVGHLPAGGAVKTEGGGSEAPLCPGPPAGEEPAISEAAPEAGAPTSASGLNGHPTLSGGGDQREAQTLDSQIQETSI
Chain of UniProt Q9BQ69 (Q9BQ69 whole entry, looked up): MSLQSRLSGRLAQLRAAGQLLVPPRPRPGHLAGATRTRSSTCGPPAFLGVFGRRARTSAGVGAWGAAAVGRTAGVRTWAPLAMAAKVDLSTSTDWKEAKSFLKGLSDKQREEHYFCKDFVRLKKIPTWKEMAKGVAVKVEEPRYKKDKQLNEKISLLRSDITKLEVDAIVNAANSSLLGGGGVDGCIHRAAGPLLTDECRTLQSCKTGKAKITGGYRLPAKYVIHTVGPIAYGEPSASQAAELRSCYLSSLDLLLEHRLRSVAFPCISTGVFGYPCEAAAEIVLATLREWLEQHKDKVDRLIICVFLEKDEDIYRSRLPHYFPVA
Chain of UniProt P53671 (P53671 whole entry, looked up): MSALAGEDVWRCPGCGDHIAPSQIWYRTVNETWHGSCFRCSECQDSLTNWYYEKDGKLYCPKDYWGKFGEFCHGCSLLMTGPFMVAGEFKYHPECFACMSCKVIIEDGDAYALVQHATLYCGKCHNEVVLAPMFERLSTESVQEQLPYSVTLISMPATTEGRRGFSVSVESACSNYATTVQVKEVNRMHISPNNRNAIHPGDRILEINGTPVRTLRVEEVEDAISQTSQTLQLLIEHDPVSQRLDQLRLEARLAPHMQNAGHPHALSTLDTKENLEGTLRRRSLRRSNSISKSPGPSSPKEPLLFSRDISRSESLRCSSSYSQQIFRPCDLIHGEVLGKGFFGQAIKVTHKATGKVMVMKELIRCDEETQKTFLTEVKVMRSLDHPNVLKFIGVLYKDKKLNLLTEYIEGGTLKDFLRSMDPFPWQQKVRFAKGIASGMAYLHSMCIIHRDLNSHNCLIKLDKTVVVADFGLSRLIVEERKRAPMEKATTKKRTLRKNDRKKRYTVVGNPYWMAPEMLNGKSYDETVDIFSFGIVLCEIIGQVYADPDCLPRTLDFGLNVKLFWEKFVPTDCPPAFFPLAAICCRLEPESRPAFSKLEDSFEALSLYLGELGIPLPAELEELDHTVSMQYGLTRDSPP
Chain of UniProt Q8IWC1 (Q8IWC1 whole entry, looked up): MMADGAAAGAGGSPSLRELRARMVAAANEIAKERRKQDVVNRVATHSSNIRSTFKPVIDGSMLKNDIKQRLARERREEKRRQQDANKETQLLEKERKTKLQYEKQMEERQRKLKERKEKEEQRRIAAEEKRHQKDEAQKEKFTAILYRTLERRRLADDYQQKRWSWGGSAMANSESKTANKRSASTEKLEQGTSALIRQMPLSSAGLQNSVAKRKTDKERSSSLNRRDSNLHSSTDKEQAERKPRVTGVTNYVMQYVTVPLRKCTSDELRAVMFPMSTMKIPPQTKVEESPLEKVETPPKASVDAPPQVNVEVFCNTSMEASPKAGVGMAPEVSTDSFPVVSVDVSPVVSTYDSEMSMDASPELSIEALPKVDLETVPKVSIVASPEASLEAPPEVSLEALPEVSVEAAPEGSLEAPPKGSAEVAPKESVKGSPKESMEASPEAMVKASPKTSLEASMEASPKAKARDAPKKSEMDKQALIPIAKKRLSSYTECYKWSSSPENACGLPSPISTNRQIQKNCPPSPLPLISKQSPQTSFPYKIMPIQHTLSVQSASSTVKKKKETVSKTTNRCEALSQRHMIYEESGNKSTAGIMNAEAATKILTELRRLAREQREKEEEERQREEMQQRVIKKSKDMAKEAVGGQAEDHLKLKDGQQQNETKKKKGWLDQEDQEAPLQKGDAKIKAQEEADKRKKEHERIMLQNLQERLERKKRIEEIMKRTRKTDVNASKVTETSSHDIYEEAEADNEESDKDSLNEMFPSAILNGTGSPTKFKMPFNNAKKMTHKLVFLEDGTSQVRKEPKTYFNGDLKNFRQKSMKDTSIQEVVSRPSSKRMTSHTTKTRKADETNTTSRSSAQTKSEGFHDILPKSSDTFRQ
Chain of UniProt O95239 (O95239 whole entry, looked up): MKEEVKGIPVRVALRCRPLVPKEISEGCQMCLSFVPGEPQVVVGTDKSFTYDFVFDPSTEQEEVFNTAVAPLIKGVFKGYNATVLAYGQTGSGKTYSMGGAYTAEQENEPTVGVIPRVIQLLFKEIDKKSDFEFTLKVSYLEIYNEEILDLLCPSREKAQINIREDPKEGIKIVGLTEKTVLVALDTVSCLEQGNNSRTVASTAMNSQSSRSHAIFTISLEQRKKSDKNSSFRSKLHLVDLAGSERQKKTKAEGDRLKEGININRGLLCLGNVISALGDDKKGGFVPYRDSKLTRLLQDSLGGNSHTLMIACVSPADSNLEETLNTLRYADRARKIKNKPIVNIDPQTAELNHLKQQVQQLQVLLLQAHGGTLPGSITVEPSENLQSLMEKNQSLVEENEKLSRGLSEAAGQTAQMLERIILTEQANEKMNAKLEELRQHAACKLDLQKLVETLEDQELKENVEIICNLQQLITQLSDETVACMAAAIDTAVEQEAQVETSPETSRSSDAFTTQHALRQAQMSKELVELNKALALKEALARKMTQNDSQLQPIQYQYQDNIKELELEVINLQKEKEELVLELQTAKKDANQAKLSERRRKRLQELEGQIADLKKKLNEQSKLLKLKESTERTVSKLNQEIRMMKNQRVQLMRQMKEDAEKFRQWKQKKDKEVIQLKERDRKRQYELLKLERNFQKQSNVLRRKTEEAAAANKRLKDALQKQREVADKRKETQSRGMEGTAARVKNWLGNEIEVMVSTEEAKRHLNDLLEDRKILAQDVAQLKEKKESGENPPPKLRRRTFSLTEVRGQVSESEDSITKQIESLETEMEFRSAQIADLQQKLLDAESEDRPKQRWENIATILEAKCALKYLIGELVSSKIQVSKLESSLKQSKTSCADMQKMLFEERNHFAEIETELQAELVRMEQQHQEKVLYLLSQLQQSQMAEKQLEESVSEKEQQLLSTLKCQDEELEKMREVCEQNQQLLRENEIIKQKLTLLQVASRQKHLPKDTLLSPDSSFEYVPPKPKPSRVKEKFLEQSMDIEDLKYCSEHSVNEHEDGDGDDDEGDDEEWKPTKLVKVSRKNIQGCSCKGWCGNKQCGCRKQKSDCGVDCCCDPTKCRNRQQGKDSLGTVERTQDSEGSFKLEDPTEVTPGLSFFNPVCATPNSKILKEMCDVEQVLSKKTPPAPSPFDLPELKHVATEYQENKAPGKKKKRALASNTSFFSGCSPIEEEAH
Chain of UniProt P48449 (P48449 whole entry, looked up): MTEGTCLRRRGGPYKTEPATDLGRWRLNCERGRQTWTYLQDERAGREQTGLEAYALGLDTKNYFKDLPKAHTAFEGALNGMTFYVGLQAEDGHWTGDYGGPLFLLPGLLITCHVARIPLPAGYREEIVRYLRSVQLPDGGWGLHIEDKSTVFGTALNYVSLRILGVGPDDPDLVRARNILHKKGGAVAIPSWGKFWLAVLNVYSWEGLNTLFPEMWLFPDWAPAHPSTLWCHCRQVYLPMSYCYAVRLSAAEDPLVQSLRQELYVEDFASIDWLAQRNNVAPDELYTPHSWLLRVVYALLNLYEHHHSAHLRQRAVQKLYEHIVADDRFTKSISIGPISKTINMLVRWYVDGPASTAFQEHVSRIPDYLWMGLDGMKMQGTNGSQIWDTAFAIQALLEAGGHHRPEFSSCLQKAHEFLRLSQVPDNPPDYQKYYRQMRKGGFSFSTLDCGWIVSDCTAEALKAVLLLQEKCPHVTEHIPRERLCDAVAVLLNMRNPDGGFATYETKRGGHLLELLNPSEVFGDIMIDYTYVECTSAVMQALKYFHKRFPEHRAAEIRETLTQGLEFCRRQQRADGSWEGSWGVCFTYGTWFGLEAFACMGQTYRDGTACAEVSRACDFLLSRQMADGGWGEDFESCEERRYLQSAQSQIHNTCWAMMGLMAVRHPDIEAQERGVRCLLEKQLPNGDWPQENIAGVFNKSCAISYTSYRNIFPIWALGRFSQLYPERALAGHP

On to MOCS1 isoform 8 (UniProt Q9NZB8), for which the log2 fold change was -0.1 in experiment [1]; 0.06 in experiment [2]; -0.018 in experiment [3]; -0.111 in experiment [4]; -0.051 in experiment [5].

As to MARF1 (UniProt Q9Y4F3), the log2 fold change is 0.006 in experiment [1]; -0.471 (active) in experiment [2]; 0.003 in experiment [3]; -0.045 in experiment [4]; 0.049 in experiment [5].

Consider LZTS1 (UniProt Q9Y250), for which the log2 fold change in experiment [1] was 0.04; in experiment [2], 0.101; in experiment [3] it was -0.143; in experiment [4], 0.121; in experiment [5], 0.07.

Consider MAP4 (UniProt P27816), for which the log2 fold change in experiment [1] was 0.017; in experiment [2], 0.092; in experiment [3] it was -0.023; in experiment [4], 0.016; in experiment [5] it was 0.005.

Turning to MAPK6 (UniProt Q16659), the log2 fold change is -0.04 in experiment [1]; -0.033 in experiment [2]; 0.033 in experiment [3]; 0.035 in experiment [4]; 0.024 in experiment [5].

For MLXIP (UniProt Q9HAP2), the log2 fold change in experiment [1] is 0.037; in experiment [2], -0.314 (active); in experiment [3], 0.026; in experiment [4] it was 0.079; in experiment [5] it was 0.03.

Consider MED10 (UniProt Q9BTT4), for which the log2 fold change is -0.001 in experiment [1]; -0.04 in experiment [2]; -0.085 in experiment [3]; 0.021 in experiment [4]; -0.349 (active) in experiment [5].

In the case of MAP4 isoform 5 (UniProt P27816), the log2 fold change in experiment [1] was 0.001; in experiment [2] it was 0.359; in experiment [3], 0.074; in experiment [4], 0.087; in experiment [5], 0.063.

As to KLHL12 isoform 2 (UniProt Q53G59), the log2 fold change is 0.135 in experiment [1], -0.108 in experiment [2], 0.024 in experiment [3] and 0.003 in experiment [4].

Regarding MAPK8 isoform 3 (UniProt P45983), the log2 fold change in experiment [1] is 0.064; in experiment [2], -0.395 (active); in experiment [3], 0.007; in experiment [4], 0.038; in experiment [5], -0.039.

With MAP2K2 (UniProt P36507), the log2 fold change in experiment [1] was -0.031; in experiment [2], -0.088; in experiment [3], 0.099; in experiment [4] it was 0.032; in experiment [5] it was 0.04.

Turning to MGST1 (UniProt P10620), the log2 fold change in experiment [1] was -0.013; in experiment [2], 0.037; in experiment [3], -0.013; in experiment [4], 0.031; in experiment [5] it was -0.01.

Consider MAP7D3 (UniProt Q8IWC1), for which the log2 fold change is 0.098 in experiment [1]; 0.037 in experiment [2]; 0.059 in experiment [3]; -0.046 in experiment [4]; -0.013 in experiment [5].

As to LGALS3BP (UniProt Q08380), the log2 fold change is 0.153 in experiment [1]; 0.176 in experiment [2]; -0.121 in experiment [3]; 0.113 in experiment [4]; -0.129 in experiment [5].

As to MGAT5 (UniProt Q09328), the log2 fold change in experiment [1] was 0.054; in experiment [2], 0.139; in experiment [3], -0.014; in experiment [4], 0.013; in experiment [5], 0.063.

With LSS (UniProt P48449), the log2 fold change in experiment [1] is -0.042; in experiment [2], 0.049; in experiment [3], -0.039; in experiment [4], -0.014; in experiment [5], -0.043.

As to LARP4B (UniProt Q92615), the log2 fold change in experiment [1] was 0.019; in experiment [2], -0.306 (active); in experiment [3], 0.032; in experiment [4] it was -0.028; in experiment [5], -0.011.

For the target KIF4A (UniProt O95239), the log2 fold change in experiment [1] was -0.017; in experiment [2] it was -0.445 (active); in experiment [3], 0.017; in experiment [4] it was 0.013; in experiment [5], 0.001.

Turning to LIMK2 isoform 3 (UniProt P53671), the log2 fold change in experiment [1] is -0.011; in experiment [2], -0.21; in experiment [3], 0.114; in experiment [4], 0.021; in experiment [5], -0.055.

As to LRIF1 (UniProt Q5T3J3), the log2 fold change in experiment [1] was 0.079; in experiment [2], 0.082; in experiment [3], -0.11; in experiment [4] it was -0.024; in experiment [5], 0.001.

For the target MLST8 (UniProt Q9BVC4), the log2 fold change was 0.006 in experiment [1]; -0.357 (active) in experiment [2]; 0.104 in experiment [3]; 0.046 in experiment [4]; 0.043 in experiment [5].

Consider MAP2K5 (UniProt Q13163), for which the log2 fold change is -0.111 in experiment [1]; -0.293 in experiment [2]; -0.123 in experiment [3]; 0.023 in experiment [4]; 0.065 in experiment [5].

Take MACROD1 (UniProt Q9BQ69): the log2 fold change in experiment [1] was 0.11; in experiment [2], -0.363 (active); in experiment [3], 0.04; in experiment [4], 0.05; in experiment [5], 0.047.

Turning to KRIT1 (UniProt O00522), the log2 fold change in experiment [1] was -0.125; in experiment [2], -0.046; in experiment [3], -0.013; in experiment [4], -0.02; in experiment [5], 0.012.
